ELG1 genotox: qHTS screen for small molecules that induce genotoxicity in human embryonic kidney (HEK293T) cells expressing luciferase-tagged ELG1 | HEK293T ELG1-luciferase reporter, luminescence, 16 h | Potency, µM (highest dose often 46 µM), without a hit: at the highest dose activity change, positive = activation, most hits filed as activators | 330,000 tested, 1.3% active | AID 504466, 2011; also: % of control where 0% means no effect; nearly all actives have a fitted effect of over 60% in size
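Luminescence read-out: rising ELG1-luciferase signal, reflecting elevated ELG1 protein under genetic stress, flags genotoxic compounds. Cells were treated for 16 hr at 37 °C before ONE-Glo detection.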
NPC1 promoter act: qHTS Assay for NPC1 Promoter Activators. Huh7 NPC1 promoter luciferase reporter, 24 h. Potency, µM (series often up to 9.22 µM), for inactives: at the highest dose activation, most hits filed as activators. 320,000 tested, 2.4% active; also: % of control where 0% means no effect; nearly all actives have a fitted effect of over 60% in size
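Stable NPC1-promoter luciferase Huh7 line; cpd (DMSO) 24 h, 37 °C, 5% CO2; Amplite luciferase reagent 10 min RT; luminescence readout. qHTS format.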
Rab9 prom act: qHTS Assay for Rab9 Promoter Activators | Huh7 Rab9 promoter-luciferase reporter, luminescence, 24 h | Potency, µM (doses to about 9.22 µM), for the others: at the highest dose activation, negative = inhibition, usual class: activators | 320,000 tested, 2.8% active; also: % of control where 0% means no effect; nearly all actives have a fitted effect of over 60% in size
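Cell-based reporter: Huh7 stable for Rab9 promoter-driven luciferase, plated in reduced-serum medium with 10% FBS at 1500 cells/well, compound-treated 24 h at 37 °C, luminescence read after 10 min reagent.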
SMN2 splice up: qHTS Assay for Enhancers of SMN2 Splice Variant Expression | HEK293 SMN2-luciferase splicing reporter, luminescence, 30-36 h | Potency, µM (doses to about 46.1 µM), without a hit: at the highest dose activity change, positive = activation, most hits filed as activators | 210,000 tested, 2.8% active | AID 1458, 2008; also: % of control where 0% means no effect; nearly all actives have a fitted effect of over 55% in size
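qHTS luciferase splicing reporter: luminescence rises when SMN2 exon 7 is included in transfected HEK293 cells. Compound exposure lasted 30-36 h at 37C, with 4.5 mM final sodium butyrate as control, followed by a ONE-Glo read.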
FLuc counter: qHTS profiling assay for firefly luciferase inhibitor/activator using purifed enzyme and Km concentrations of substrates (counterscreen for miR-21 project). Luciferin 4-monooxygenase (Photinus pyralis), P08659. Potency, µM (top dose mostly 57.5 µM), for the others: top-dose activity change, negative = inhibition, most hits filed as inhibitors. 360,000 tested, 6.9% active. purified FLuc, Km substrates, luminescence inhibition;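 also: plate controls were vehicle for no effect and reference inhibitor for full effect; nearly all actives have a fitted effect of over 55% in size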
Target sequence (P08659 whole entry, looked up): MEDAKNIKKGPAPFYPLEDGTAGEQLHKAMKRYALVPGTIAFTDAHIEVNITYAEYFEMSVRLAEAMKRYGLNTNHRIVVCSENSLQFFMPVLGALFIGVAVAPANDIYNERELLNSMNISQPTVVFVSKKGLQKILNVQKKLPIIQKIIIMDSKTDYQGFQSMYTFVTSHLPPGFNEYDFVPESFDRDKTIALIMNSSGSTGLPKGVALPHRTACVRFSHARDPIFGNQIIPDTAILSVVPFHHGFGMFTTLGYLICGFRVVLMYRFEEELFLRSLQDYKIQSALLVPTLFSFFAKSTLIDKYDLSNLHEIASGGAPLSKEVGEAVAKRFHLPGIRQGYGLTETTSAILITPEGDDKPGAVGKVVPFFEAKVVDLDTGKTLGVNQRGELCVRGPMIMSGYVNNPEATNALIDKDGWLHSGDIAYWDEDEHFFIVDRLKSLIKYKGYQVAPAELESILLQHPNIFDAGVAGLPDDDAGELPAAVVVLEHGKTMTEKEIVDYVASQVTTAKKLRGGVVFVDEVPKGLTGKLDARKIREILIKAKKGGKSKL
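Purified P. pyralis luciferase, 10 nM final, with Km-level 10 uM D-luciferin and 10 uM ATP in 50 mM Tris acetate pH 7.5, 10 mM Mg acetate, 0.01% Tween-20, 0.05% BSA; 6-point qHTS titration about 60 µM downward; luminescence read.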
ELG1 DNA repair: qHTS screen for small molecules that inhibit ELG1-dependent DNA repair in human embryonic kidney (HEK293T) cells expressing luciferase-tagged ELG1; HEK293T ELG1-luciferase reporter, luminescence, 16 h; DNA damage induced by 5-fluorouridine; Potency, µM (doses to about 46.1 µM), without a hit: top-dose activity change, negative = inhibition, actives largely listed as inhibitors; 330,000 tested, 2.3% active; AID 504467, 2011; also: % is scaled to controls: 0 for no effect and ±100 for the full control effect; nearly all actives have a fitted effect of over 55% in size
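In this reporter screen, reduction of luminescence relative to DMSO vehicle indicated activity. Compounds and 5-fluorouridine were added together to 2,000 cells per well, incubated for 16 hr at 37 °C, then developed with ONE-Glo.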
* = called active by the depositor; u = inconclusive; x = no result given; [ ] = dose if it differs, or a comment. A selection: hits, their analogues and other compounds. The true share with any hit is near 9.4%. Calls follow the shape of the dose curve; as a rule, active = well fitted curve in the direction sought with a large enough effect; inconclusive = small, poorly fitted or top-dose-only effect, or another doubt; inactive = no such curve, though single readings can be large; an effect the other way counts as inactive or inconclusive. Potency is read from the fitted curve at half-maximal effect.

SMILES	ELG1 genotox	NPC1 promoter act	Rab9 prom act	SMN2 splice up	FLuc counter	ELG1 DNA repair
COc1ccc(/C=N/N=C/c2ccc(OC)c(OC)c2)cc1OC	0%	0%	-1%	2%	-1%	1%
CC1(CC(=O)N/N=C/c2ccc(-c3ccc(Cl)cc3)o2)OCCO1	7%	8%	13%	9%	3.4µM*	u
Cc1nn(CC(=O)N2CCN(c3ccccc3)CC2)c(=O)c2cc3cc(F)ccc3n12	x	x	x	0%	6%	x
Cc1cc(C)cc(NC(=O)NC(C)C2CCCO2)c1 (stereo unspecified)	0%	-1%	-1%	x	u	12%
CCCC1OC2CC3C4CCC5=CC(=O)C=CC5(C)C4C(O)CC3(C)[C@]2(C(=O)CO)O1 (stereo partly specified)	x	x	x	-2%	x	x
O=C(Nc1nnc(S(=O)(=O)N2CCCCCC2)s1)c1ccccc1F	10%	22%	19%	x	17µM*	17%
Cc1cc(C)n(CC(=O)Nc2ccc(F)c(F)c2)c(=O)c1C#N	x	x	x	x	-2%	x
O=C(O)c1cccc(NC(=O)c2cn(-c3ccccc3)nc2-c2ccc(F)cc2)c1	9%	-4%	22%	x	4.8µM*	17%
O=C(Nc1nc2c(s1)CN(Cc1ccccc1)CC2)C1CCC1	u	u	4.5µM*	u	24µM*	u
O=C(CSc1ncccn1)N1CCN(S(=O)(=O)c2ccccc2)CC1	0%	3%	-4%	x	-1%	-5%
Cc1ccc(S(=O)(=O)/N=C(/NNC(=O)c2cccc(Cl)c2)c2ccccc2)cc1	16µM*	u	u	x	15µM*	u
CCOc1ccc2nc(SCC)[nH]c2c1	16%	u	u	4%	19µM*	u
Cc1cc(C)cc(NC(=O)c2sc3nc(C)cc(C)c3c2N)c1	u	1.8µM*	3.2µM*	x	9.5µM*	u
CCN1CCN(C(=O)c2cnn(-c3cccc(C)c3)c2C2CCN(C(=O)OC(C)(C)C)CC2)CC1	x	x	x	x	-4%	x
COc1cc(/C=N/NC(=O)c2cccc([N+](=O)[O-])c2)ccc1O	0%	-1%	8%	6%	-17%	-3%
Cc1ccc(N/N=C(\C#N)C(=N)N2CCCCCC2)cc1	1.8µM*	0.5µM*	0.79µM*	2.2µM*	2.7µM*	u
COC(=O)c1cccc(NC(=O)/C=C/c2cccc([N+](=O)[O-])c2)c1	0%	18%	u	-20%	u	u
Cc1ccc2c(nc3s/c(=C/c4cccs4)c(=O)n32)c1C	16µM*	29%	3.5µM*	u	1.9µM*	u
COc1ccccc1NC(=O)c1cc(-c2ccc(OC)c(OC)c2)nc2ccccc12	-1%	0%	2%	x	9.5µM*	-6%
Cc1nc2ccccc2c(=O)n1-c1ccc(NC(=O)C(F)(F)F)cc1	x	x	x	x	-4%	x
Cn1c(=O)c(C(=O)NCc2ccc(F)cc2)c(O)c2ccccc21	0%	-2%	6%	x	-15%	16%
CCCCOc1ccc(C(=O)NCCc2ccccc2)cc1	u	0.32µM*	1.1µM*	x	6µM*	u
O=C(Nc1ccccc1C(=O)NCCc1ccccc1)c1ccco1	6%	u	28%	15%	u	u
Cc1ccc(C)c2sc(NC(=O)c3ccc(N4C(=O)CCC4=O)cc3)nc12	0%	-1%	-3%	-12%	-7%	-1%
NC(=O)c1ccc2c(=O)n3c(-c4cc(Cl)c(N)c(Cl)c4)csc3nc2c1	-6%	-21%	-14%	x	0%	10µM*
SMILES	ELG1 genotox	NPC1 promoter act	Rab9 prom act	SMN2 splice up	FLuc counter	ELG1 DNA repair
Cc1cc(C)cc(OCC(=O)O/N=C(\N)c2ccccn2)c1	u	-4%	-8%	5%	u	u
COc1ccc(NC(=O)c2ccc3c(=O)n4c(nc3c2)CCCCC4)cc1	-4%	0%	-2%	x	27µM*	u
N/C(=N\OC(=O)c1ccccc1Cl)c1ccccc1	u	3.2µM*	3.2µM*	11µM*	0.38µM*	u
Nc1nc(N)nc(-c2ccc(Cl)c(Cl)c2)n1	7%	2µM*	u	x	4.8µM*	-27%
COc1ccc(S(=O)(=O)Nc2ccccc2C(F)(F)F)cc1	-1%	6%	0%	8%	0%	1%
CC(=O)c1cccc(NC(=O)c2sc3nc4c(cc3c2N)CCCC4)c1	x	x	x	17%	0.54µM*	x
Cc1cc(S(=O)(=O)NCc2ccccc2)ccc1OCC(=O)NCc1ccncc1	u	2.8µM*	3.2µM*	x	15µM*	u
Fc1ccc(CSc2nc3ncccc3[nH]2)cc1	u	u	u	u	13µM*	u
COc1ccc(-c2cn3nc(N4CCC(C(=O)NCc5cccc(Cl)c5)CC4)sc3n2)cc1	x	x	x	x	6%	x
CC1CCc2c(sc(NC(=O)c3cc(-c4cccc(Cl)c4)on3)c2C(N)=O)C1 (stereo unspecified)	x	x	x	5%	3%	x
COC(=O)C1(C(=O)OC)C[C@H]2CON=C2[C@H]1c1ccccc1	x	x	x	1%	x	x
CCCc1cc(=O)[nH]c(SCC(=O)Nc2nc3ccc(OCC)cc3s2)n1	6%	3%	1%	x	u	u
COc1cc(CNc2ccc(N3CCCC3)cc2)ccc1OCc1ccccc1	u	16%	19%	59%	6µM*	u
CCNC(=S)N/N=C/c1cccc(OCc2c(F)cccc2Cl)c1	-4%	3%	-7%	-53%	17µM*	u
CCOC(=O)c1cnc2cc3c(cn2c1=O)CCCC3	28%	u	3.2µM*	16%	24µM*	u
O=Cc1cn(-c2ccccc2)nc1-c1cccnc1	1%	-1%	-7%	12%	u	4%
Cc1ccc(Cc2nc3ccccc3[nH]2)cc1	-2%	0%	0%	x	-19%	-7%
Cn1c(-c2ccccc2)cc2ccccc21	-1%	0%	-4%	x	u	13%
COc1cccc(CNC(=O)CCn2c(=O)c3cccn3c3ccc(F)cc32)c1OC	x	x	x	x	-7%	x
COCCCNc1c2c3c(cccc3[nH]c1=O)C(=O)c1ccccc1-2	-2%	-1%	-7%	5%	-5%	12µM*
O=C(NNC(=O)C1C2CCC(C2)C1C(=O)O)c1ccc(Br)o1 (stereo unspecified)	0%	-2%	-4%	4%	-6%	1%
